# Laboratory results: PubChem BioAssay (NCI)
# The panel holds about 79,000 compounds, 15% with a hit somewhere; the sample as a whole holds those more often. A number with no mark means an inactive call. The source made the active and inactive calls. No stated cut-off is given here; in the data, active means growth inhibition above about 70%; inactive means the rest.
# Tests used:
# [1] = NCI Yeast Anticancer Drug Screen. Data for the rad50 strain (AID 155);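 further: 0% = growth of vehicle-only cultures of the same strain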; conditions: S. cerevisiae rad50 strain growth inhibition; at 50.0 µM; stronger effect = higher value
# Summary of the method: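 Cells are treated with compound, grown, and their growth is then scored against vehicle-only cultures of the same repair-deficient yeast strain.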
# [2] = NCI Yeast Anticancer Drug Screen. Data for the mec2-1 strain (AID 157); conditions: S. cerevisiae mec2-1 strain, at 50.0 µM, stronger effect = higher value
# Summary of the method: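 Each compound was tested on mec2-1 yeast, a strain altered in DNA damage repair or cell cycle control. Growth inhibition is reported relative to vehicle.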
# [3] = NCI Yeast Anticancer Drug Screen. Data for the sgs1 mgt1 strain (AID 161);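 further: 0% = growth of cultures given vehicle only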; conditions: S. cerevisiae sgs1 mgt1 strain, at 50.0 µM, stronger effect = higher value
# Summary of the method: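 Genetically altered yeast, compound exposure, growth inhibition relative to vehicle.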
# [4] = NCI Yeast Anticancer Drug Screen. Data for the cln2 rad14 strain (AID 165);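 further: 0% = growth equal to vehicle treated cultures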; conditions: S. cerevisiae cln2 rad14 strain, at 50.0 µM, stronger effect = higher value
# Summary of the method: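 Test compounds were added to cln2 rad14 yeast cultures; inhibition of growth was then determined by comparison with vehicle treatment.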
# [5] = NCI Yeast Anticancer Drug Screen. Data for the bub3 strain (AID 167); conditions: S. cerevisiae bub3 mutant strain, at 50.0 µM, stronger effect = higher value
# Summary of the method: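 Part of a panel of yeast mutants defective in DNA damage repair or cell cycle regulation. Each strain is grown with compound, and inhibition is calculated relative to solvent-treated cultures.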
# [6] = NCI Yeast Anticancer Drug Screen. Data for the mlh1 rad18 strain (AID 175); conditions: S. cerevisiae mlh1 rad18 strain growth inhibition; at 50.0 µM; stronger effect = higher value
# Summary of the method: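 Inhibition values reflect reduced growth of mutant yeast versus vehicle-treated controls following compound exposure; the mutations affect DNA damage repair.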
Structure (SMILES),growth inhibition [1],growth inhibition [2],growth inhibition [3] [%],growth inhibition [4] [%],growth inhibition [5] [%],growth inhibition [6]
CC(=O)OCC1OC(Nc2[nH]c(=O)n(C)c(=O)c2C=O)C(OC(C)=O)C(OC(C)=O)C1OC(C)=O (configuration not stated),2.5%,9.4%,6.7,9.15,-0.4,3.95%
N#C/C(N)=C(\C#N)NC=NCCO,5.35%,7.75%,13.2,18,10.6,-37.8%
CC(C)(c1ccccc1)c1ccc(Oc2ccc(C#N)c(C#N)c2)cc1,-27.2%,-7.6%,-14,3.3,-35.8,-21.6%
NC(=S)N/N=C/c1ccc2c(c1)OCO2,1.55%,25.8%,9,47.4,22.9,13.1%
O=C(O)c1ccccc1-c1ccccc1C(=O)Nc1ccc2c(c1)[nH]c(=O)c1ccccc12,-13.8%,-3.85%,-21.8,46.9,-15.8,-22.3%
Cc1c(-c2ccccc2)c2ccccc2c2ccccc12,-10%,-15.6%,-4.25,0.1,2.2,-14.4%
CCSCCC(C)(N)C(=O)O (configuration not stated),-7.35%,-8.85%,-12.3,-38.7,2.3,-3.7%
CCN(CC)C1C(=O)NC1C#Cc1ccccc1 (configuration not stated),19%,6.5%,7.05,5.95,7.6,15.6%
CC(C)(C)C1CCC2c3c([nH]c4ncccc34)C3C(=O)N(c4ccccc4)C(=O)C3C2C1 (configuration not stated),20.4%,-6.15%,1.7,-67.2,-32.6,-7.85%
CN(C)c1ccc(/[N+]([O-])=C/c2cccc3ccccc23)cc1,3.05%,22.6%,15.2,-51.9,60.3,38.4%
OC(CNc1ncccn1)(Cc1ccccc1)Cc1ccccc1,9%,-5.2%,2.45,19.1,12,21.2%
CCCCCCc1c(N)nc(N)[nH]c1=O,4.3%,9.35%,-11.2,-36.8,-12.9,-14.2%
Nc1nc(Cc2ccccc2)c(CCCNc2ccccc2)c(=O)[nH]1,-4.95%,5.05%,6.45,-74.3,1.75,-12.8%
Cc1ccc(S(=O)(=O)N/N=C/c2oc(-c3ccccc3Cl)c(-c3ccccc3Cl)c2[N+](=O)[O-])cc1,54.2%,45.3%,58.5,38.4,41.5,48.1%
COc1ccc(/C=C/C2=CC(=O)CC(c3ccc(OC)c(OC)c3)C2)cc1OC (configuration not stated),13.2%,5.35%,16.5,-35.6,31.2,9.35%
COC(=O)CCSCCC(=O)OC,1.5%,-0.15%,-8.15,-8.2,1.75,-1.95%
O=C1C2CC3CC(C2)CC1C3,15.1%,-4.5%,37,9.25,6.05,14.9%
CCN(CC)CCOCC(=O)Nc1ccccc1C,-17.3%,4.8%,4.95,-37.5,22.8,26.6%
[O-][n+]1c2ccc(Cl)cc2nc2ccc(Cl)cc21,-9.35%,-10.9%,-8.25,-27.4,1.45,-4.6%
CCOC(=O)Cc1nc(Cl)c2c(C)c(C)sc2n1,29.8%,5.6%,6.9,20.2,24.9,40.5%
CN1CC2(C)OC3(CC2(C)N1C)N(C)N(C)CC3(C)O (configuration not stated),-12.2%,-1.9%,-12.8,40,11.8,-8.95%

Structure (SMILES),growth inhibition [1],growth inhibition [2],growth inhibition [3] [%],growth inhibition [4] [%],growth inhibition [5] [%],growth inhibition [6]
O=C(O)COCC(=O)N(CCOCCN(Cc1ccccc1)C(=O)COCC(=O)O)Cc1ccccc1,-18.4%,0.75%,7.25,26.6,0.7,4.1%
CN1C(=O)C(=C2CCCCC2)SC1=S,0.55%,7.8%,-11.6,-4.3,2.8,2.15%
O=C(OC(=O)c1cccc2ccccc12)c1cccc2ccccc12,-5.15%,-7.75%,2.3,43.3,12,13.2%
CNc1ccccc1C(=O)N/N=C/c1ccc(O)c(OC)c1,3%,5.65%,0.85,2.55,37.4,-19.6%
Brc1ccc(-c2[nH]c3ccccc3c2N=Nc2ccccc2)cc1,0.85%,-9.6%,6.45,-7,-11.1,-56.7%
O=C(O)CO,-7.7%,3.05%,-6.25,-1.25,-9.15,-29.1%
O=C(O)/C(=C\c1ccccc1[N+](=O)[O-])c1ccc(Cl)cc1,-0.2%,-14.1%,-2.3,-46.8,-8.95,-1.8%
C=CCC12CCC(=O)[C@@]1(C)CC=C(O)C2=O (some centres not stated),8.6%,-2.8%,17.2,-18.2,0.6,0.9%
O=c1[nH]nc(S(=O)(=O)c2ccccc2)c(=O)[nH]1,13.2%,-6.45%,-1.7,-10.6,9.3,-3.2%
CCCCCCCCCC(C)=O,-9.8%,-4.4%,-16,-17.9,4.45,-12.2%
Cc1ccc(S(=O)(=O)Oc2ccccc2C(=O)O)cc1,-7.9%,-14.7%,-12.3,-55.3,14.4,-13.5%
CC1C(=O)OC2C1CCC1(C)C=CC(=O)C(C)C21 (configuration not stated),10.7%,4.95%,1.15,-23.2,1.85,14.8%
CC(=O)Nc1nnc(S(C)(=O)=O)s1,-29.6%,-29%,-55.6,7.25,-36.9,-33%
Cc1ccc(C2=CC(=O)/C(=C\C(=O)c3ccc(Br)cc3)O2)c(C)c1,76.8% (active),77.8% (active),62.1,34.8,52.2,71.9% (active)
O=c1/c(=C\C=C\c2ccccc2)sc2n1CCN=2,-15.7%,-40.6%,-11.3,-10.8,-22.2,-13.5%
Cn1c2ccccc2c2nn3cnnc3nc21,18.1%,41.3%,-3.3,25.5,22.1,-1.95%
C=C(COC(=O)C(C)C)[C@H]1Oc2ccc(C(C)=O)cc2[C@@H]1OC(=O)C(C)C,-11.5%,-3.9%,-15.9,-9.55,0.45,-23.1%
NC(CCOCCP(=O)(O)CCC1C=CC=CC1)C(=O)O (configuration not stated),-9.6%,-31.7%,-29.1,5.6,-21.3,-19.9%
CC(C)=NNC(=O)c1ccc([N+](=O)[O-])cc1,9.35%,0.95%,2.1,5.1,3.65,10.4%
COc1ccc(C(=O)c2ccc(C)c3c(C)cccc23)cc1,4.5%,-9.55%,4.9,-16.6,-7.9,4.85%
COC(=O)C(=O)C(C(=O)C=C(C)C)C(=O)C(=O)Nc1cc(C(F)(F)F)ccc1Cl (configuration not stated),-3%,-1.4%,6,-57.1,1.15,-10.8%
